Results from the supplement of paper PMC6555819.

Legend:
Assay in all cases: PBM binding z-score (relative to random genomic background probes); higher = stronger binding; sequences stand for … in GC…GCGATTGACAGCGTAGAATGAAGG
[1] = tested on: FXR:RXRa (NR concentration 270 nM, RXRa partner concentration 90 nM)
In short: (§1)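 Ligand-free nuclear receptor dimers were applied to custom Agilent 4×180K protein-binding microarrays whose double-stranded probes carried direct-repeat seeds, single-nucleotide variants, half-site ablations and random human genomic background sequences in 34-nt variable regions. Incubation lasted 1 h. Binding z-scores were computed against the random background probes from regression-normalized fluorescence.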

[2] = tested on: LXRa:RXRa (NR concentration 270 nM, RXRa partner concentration 90 nM)
In short: as §1

[3] = tested on: LXRa homodimer (NR concentration 270 nM)
In short: as §1

[4] = tested on: LXRb:RXRa (NR concentration 270 nM, RXRa partner concentration 90 nM)
In short: as §1

[5] = tested on: LXRb homodimer (NR concentration 270 nM)
In short: as §1

[6] = tested on: PPARa:RXRa (NR concentration 270 nM, RXRa partner concentration 90 nM)
In short: as §1

[7] = tested on: PPARg:RXRa (NR concentration 180 nM, RXRa partner concentration 90 nM)
In short: as §1

[8] = tested on: PPARg:RXRa 270nM:90nM, anti-RXR (NR concentration 270 nM, RXRa partner concentration 90 nM)
In short: as §1

[9] = tested on: PPARg:RXRa 30nM:10nM, anti-RXR (NR concentration 30 nM, RXRa partner concentration 10 nM)
In short: as §1

[10] = tested on: PPARg:RXRa 90nM:30nM, anti-RXR (NR concentration 90 nM, RXRa partner concentration 30 nM)
In short: as §1

[11] = tested on: PPARg:RXRa DBDmut IVT, anti-RXR (DBD mutation: RXRa K156A/R161A, NR concentration 270 nM, RXRa partner concentration 90 nM)
In short: as §1

[12] = tested on: PPARg:RXRa IVT, anti-PPARg (NR concentration 270 nM, RXRa partner concentration 90 nM)
In short: as §1

[13] = tested on: PPARg DBDmut:RXRa IVT, anti-PPARg (DBD mutation: PPARg1 K132A/R137A, NR concentration 270 nM, RXRa partner concentration 90 nM)
In short: as §1

[14] = tested on: PPARg DBDmut IVT, anti-PPARg (DBD mutation: PPARg1 K132A/R137A, NR concentration 270 nM)
In short: as §1

[15] = tested on: PPARg homodimer (NR concentration 180 nM)
In short: as §1

[16] = tested on: PXR:RXRa (NR concentration 270 nM, RXRa partner concentration 90 nM)
In short: as §1

[17] = tested on: PXR homodimer (NR concentration 270 nM)
In short: as §1

[18] = tested on: RARa:RXR (NR concentration 270 nM, RXRa partner concentration 90 nM)
In short: as §1

[19] = tested on: RARa homodimer (NR concentration 270 nM)
In short: as §1

[20] = tested on: RARb:RXRa (NR concentration 270 nM, RXRa partner concentration 90 nM)
In short: as §1

Row | Sequence | PBM binding z-score [1] | PBM binding z-score [2] | PBM binding z-score [3] | PBM binding z-score [4] | PBM binding z-score [5] | PBM binding z-score [6] | PBM binding z-score [7] | PBM binding z-score [8] | PBM binding z-score [9] | PBM binding z-score [10] | PBM binding z-score [11] | PBM binding z-score [12] | PBM binding z-score [13] | PBM binding z-score [14] | PBM binding z-score [15] | PBM binding z-score [16] | PBM binding z-score [17] | PBM binding z-score [18] | PBM binding z-score [19] | PBM binding z-score [20]
1 | TCTGCTGGGTCAGTTGGTCAGCTAACGAGCTGCC | 0.384 | -0.0859 | -1.01 | 0.206 | 0.206 | 1.4 | 0.0356 | 1.6 | 1.09 | 1.19 | 2.22 | 2.74 | 0.569 | -0.161 | -0.167 | 0.0304 | -0.922 | 0.33 | -0.731 | 3.19
2 | TCATATAGGTAAAAGATGAAAGTCGGTGTGGTAA | 0.736 | 1.17 | -0.031 | 1.03 | 0.134 | 2.6 | 3.49 | 4.9 | 5.17 | 5.29 | 4 | 2.54 | 1.07 | 0.573 | 0.893 | 0.672 | 0.283 | 1.08 | 1.1 | 0.338
3 | GCAGACATGTGAAACGCAGGTAACTCAGGGTGGC | -0.536 | -0.654 | -0.866 | -0.864 | -1.11 | -0.505 | 0.622 | -0.625 | -0.725 | -0.59 | -0.934 | -0.641 | -0.654 | -1.35 | -1.78 | -0.925 | -0.866 | -0.472 | -0.769 | -0.383
4 | CCAACTAGGTCACAGAGGTCAAAGTCCGTGCGTA | 7.03 | 6.68 | 7.62 | 6.53 | 2.14 | 6.53 | 9.3 | 7.99 | 5.85 | 7.48 | 8.13 | 8.5 | 1.22 | 2.03 | 5.09 | 6.64 | 11.9 | 7.08 | 2.03 | 5.31
5 | CGAACTAGGTCATTGACAGGATAGTGAATAGTAA | 4.3 | 2.82 | 0.355 | 2.01 | -0.145 | 4.83 | 7.71 | 6.36 | 3.54 | 5.85 | 7.87 | 8.1 | 4.08 | 2.22 | 1.94 | 1.25 | 0.363 | 1.88 | 0.385 | 3.59
6 | TCTTGTAGTTCAAGCAGGTTAAGAAAGCCTGAGT | 1.59 | 1.72 | 0.316 | 1.5 | -0.0715 | 2.02 | -0.535 | 1.65 | 2.53 | 1.94 | 1.37 | 0.625 | -0.45 | -0.0561 | 0.815 | 2.26 | 1.78 | 1.59 | 0.00762 | 2.3
7 | ATCCCTAGGTAAAGTTCAGTGAAAGATCGATAGA | 0.939 | 1.71 | 1.52 | 1.19 | 0.53 | 1.8 | 2.37 | 3.48 | 1.57 | 3.25 | 0.383 | 1.01 | 0.372 | 0.771 | 1.6 | 1.63 | 2.29 | 0.943 | 1.49 | 2.39
